Assay [1] is described as follows: antimalarial activity against Dd2 strain (AID 2302;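 active means growth inhibition above 50% at the single 2 µM test dose, taken to imply half-maximal potency below 2 µM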;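 further: 0% = DMSO untreated growth and 100% = chloroquine plus artemisinin killed control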). The following applies: P. falciparum Dd2 in RBCs, LDH growth readout, 72 h; at 2 µM; hits give high values.
A short description of assay [2]: HepG2 cytotoxicity, primary screen, cytotoxicity control for P. falciparum antimalarial project, cell-based, ATP luminescence (AID 2303;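 active means inhibition above 50%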;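 further: 0% = DMSO wells and 100% = digitonin-killed cells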). The following applies: HepG2 viability, 24-48 h, at 10 µM, hits give high values.
Assay [3] deals with L-lactate dehydrogenase (Plasmodium falciparum (isolate CDC / Honduras)) (UniProt Q27743). The experiment in a line: PfLDH activity inhibition – cell lysate, 3D7 strain, counter-screen for P. falciparum growth inhibition project (AID 2304).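 Further: 0% = vehicle and 100% = reference inhibitor.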 The following applies: P. falciparum 3D7 crude extract, LDH APAD/NBT absorbance; at 2 µM; hits give high values.
Chain of L-lactate dehydrogenase (Plasmodium falciparum (isolate CDC / Honduras)) (Q27743 whole entry, looked up): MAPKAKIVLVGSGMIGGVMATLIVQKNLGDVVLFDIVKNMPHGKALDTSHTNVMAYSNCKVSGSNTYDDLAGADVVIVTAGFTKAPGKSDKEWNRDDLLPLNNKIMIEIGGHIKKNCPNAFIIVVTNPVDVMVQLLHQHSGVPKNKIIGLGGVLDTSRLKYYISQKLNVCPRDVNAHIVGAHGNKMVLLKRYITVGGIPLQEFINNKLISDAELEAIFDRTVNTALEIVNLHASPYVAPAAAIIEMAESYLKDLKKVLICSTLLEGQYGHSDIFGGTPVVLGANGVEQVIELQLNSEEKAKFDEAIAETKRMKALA
A short description of assay [4]: inhibition of 3D7 malaria parasite growth – strain 3D7 (AID 2306).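 Further: 0% = DMSO wells and 100% = chloroquine plus artemisinin control wells.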 Conditions: P. falciparum 3D7 erythrocytic growth, LDH absorbance, 72 h; at 2 µM; hits give high values.
The target in assay [5] is Calcium-dependent protein kinase 1 (Plasmodium falciparum (isolate 3D7)) (UniProt P62344). In words: PfCDPK1 kinase inhibitors, biochemical, TCAMS library (AID 1159585; cut-off not given, nearly all actives have IC50 up to about 0.98 µM;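 further: inhibitors leave more ATP so luminescence rises with inhibition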). The following applies: recombinant PfCDPK1, Kinase-Glo ATP depletion luminescence.
Chain of Calcium-dependent protein kinase 1 (Plasmodium falciparum (isolate 3D7)) (P62344 whole entry, looked up): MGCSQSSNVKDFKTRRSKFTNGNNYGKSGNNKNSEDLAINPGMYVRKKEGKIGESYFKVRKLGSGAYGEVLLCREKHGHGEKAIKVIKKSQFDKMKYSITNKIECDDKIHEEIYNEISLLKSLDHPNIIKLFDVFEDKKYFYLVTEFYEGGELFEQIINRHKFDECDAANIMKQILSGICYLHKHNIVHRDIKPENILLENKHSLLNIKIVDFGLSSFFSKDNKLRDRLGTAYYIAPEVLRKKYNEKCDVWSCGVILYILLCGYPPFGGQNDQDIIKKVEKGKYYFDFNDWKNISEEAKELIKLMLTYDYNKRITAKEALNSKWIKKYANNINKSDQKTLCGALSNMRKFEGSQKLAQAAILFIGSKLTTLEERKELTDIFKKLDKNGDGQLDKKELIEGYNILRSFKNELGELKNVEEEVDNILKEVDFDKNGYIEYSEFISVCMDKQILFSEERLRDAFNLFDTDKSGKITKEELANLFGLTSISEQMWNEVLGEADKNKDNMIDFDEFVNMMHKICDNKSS
Assay [6] addresses Plasmodium falciparum protein kinase 6 (PK6, PF3D7_1337100) (UniProt Q8IDW1). The experiment in a line: PfPK6 kinase inhibitors, biochemical, TCAMS library (AID 1159586). Conditions: recombinant PfPK6, Kinase-Glo ATP depletion luminescence. A general note: In Kinase-Glo more light means more ATP remaining.
For assay [7], the target named is Protein kinase 7 (PK7), Plasmodium falciparum 3D7 (PF3D7_0213400) (UniProt Q7YTF7). In words: inhibition of Plasmodium PK7 catalytic activity – biochemical, TCAMS antimalarial set, Kinase-Glo luminescence (AID 1159587). Conditions: recombinant PfPK7, Kinase-Glo ATP depletion luminescence.
Chain of Protein kinase 7 (PK7), Plasmodium falciparum 3D7 (PF3D7_0213400) (Q7YTF7 1-343): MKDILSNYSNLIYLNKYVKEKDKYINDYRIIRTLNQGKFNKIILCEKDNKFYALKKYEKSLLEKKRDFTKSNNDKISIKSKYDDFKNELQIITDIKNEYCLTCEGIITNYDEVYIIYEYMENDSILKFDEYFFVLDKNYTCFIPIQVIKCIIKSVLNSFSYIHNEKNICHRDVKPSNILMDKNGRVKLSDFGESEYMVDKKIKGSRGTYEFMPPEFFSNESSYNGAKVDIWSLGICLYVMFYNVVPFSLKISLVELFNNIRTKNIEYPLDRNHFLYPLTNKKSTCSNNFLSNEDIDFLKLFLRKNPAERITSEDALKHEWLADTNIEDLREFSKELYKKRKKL
The target in assay [8] is Calcium-dependent protein kinase 4 (Plasmodium falciparum (isolate 3D7)) (UniProt Q8IBS5). In words: PfCDPK4 kinase inhibitors, biochemical, TCAMS library (AID 1159588; cut-off not given, nearly all actives have IC50 up to about 0.91 µM). The following applies: recombinant PfCDPK4, Kinase-Glo ATP depletion luminescence.
Chain of Calcium-dependent protein kinase 4 (Plasmodium falciparum (isolate 3D7)) (Q8IBS5 whole entry, looked up): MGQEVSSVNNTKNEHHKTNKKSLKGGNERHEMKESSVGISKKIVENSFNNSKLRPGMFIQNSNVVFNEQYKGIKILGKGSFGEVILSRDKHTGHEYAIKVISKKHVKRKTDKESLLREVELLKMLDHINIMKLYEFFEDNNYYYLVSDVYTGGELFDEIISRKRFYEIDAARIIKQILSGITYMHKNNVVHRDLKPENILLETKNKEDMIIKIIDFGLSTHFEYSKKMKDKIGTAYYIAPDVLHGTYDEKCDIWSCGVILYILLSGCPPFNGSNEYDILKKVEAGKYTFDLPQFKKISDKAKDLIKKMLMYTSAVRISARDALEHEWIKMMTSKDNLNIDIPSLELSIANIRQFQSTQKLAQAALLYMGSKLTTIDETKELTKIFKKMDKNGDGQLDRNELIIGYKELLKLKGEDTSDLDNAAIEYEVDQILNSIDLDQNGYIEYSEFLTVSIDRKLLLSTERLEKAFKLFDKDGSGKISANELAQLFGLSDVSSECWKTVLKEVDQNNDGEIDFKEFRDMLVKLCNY

Experimental findings from PubChem BioAssay are described below.

Unmarked numbers belong to inactive results. For part of these data: Entries with a potency or affinity are not part of this list. Calls of active or inactive are those of the source. Unless noted, how the calls were made is not given here.

Chain of Plasmodium falciparum protein kinase 6 (PK6, PF3D7_1337100) (Q8IDW1 1-305): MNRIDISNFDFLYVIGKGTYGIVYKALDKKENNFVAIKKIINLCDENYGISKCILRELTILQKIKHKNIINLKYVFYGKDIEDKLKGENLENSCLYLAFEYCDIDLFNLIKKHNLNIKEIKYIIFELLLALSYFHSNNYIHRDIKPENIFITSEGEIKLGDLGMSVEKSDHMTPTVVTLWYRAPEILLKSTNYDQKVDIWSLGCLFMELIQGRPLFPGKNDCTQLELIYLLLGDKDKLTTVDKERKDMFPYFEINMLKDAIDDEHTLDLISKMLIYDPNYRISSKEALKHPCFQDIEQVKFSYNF

In general, inhibition refers to the relative decrease from the control value, in per cent. `COCCCNc1sc(S(=O)(=O)c2ccccc2)nc1S(=O)(=O)c1ccc(Cl)cc1`: the figures for the growth inhibition in assay [1] and in assay [4] were 87% (active) and 95% (active), respectively. The inhibition in assay [2] was -7%; in assay [3], 4%. In addition, the outcome in assay [5], in assay [6], in assay [7] and in assay [8] was inactive.
Regarding `CCN1CCC(N(Cc2ccc(-c3ccc(Cl)cc3)cc2)C(=O)Cn2c(CCc3cccc(F)c3F)cc(=O)c3ccccc32)CC1`, the growth inhibition in assay [1] was 95% (active); in assay [4], 99% (active). Besides, the inhibition in assay [2] is 100% (active); in assay [3] it was -7%. Also, the outcome in assay [5], in assay [6], in assay [7] and in assay [8] was inactive.
Turning to `CCc1[nH]nc(C(=O)NC2CCN(CC3(c4ccc(OC)cc4)CCCCC3)CC2)c1C`, the growth inhibition in assay [1] and in assay [4] was 90% (active) each time. Further, the inhibition in assay [2] is 2%; in assay [3], -1%. The result in assay [5], in assay [6], in assay [7] and in assay [8] was inactive.
